Drawing on the supplement of paper PMC8877412, this text covers cell viability for 40 compounds.

Where a name gives a salt, the structure may show the parent alone. ± gives the uncertainty stated by the source.

The assay has as its system NCC-PMP1-C1. Nature of the assay: cell viability relative to DMSO control; higher = less growth inhibition. Conditions: 10 µM; 72 h. As to the method: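 NCC-PMP1-C1 pseudomyxoma peritonei cells were seeded in 384-well plates coated with Matrigel and MEF (1e4 cells). Viability was read after 72 h by CCK-8 and expressed as % of the DMSO control, mean ± SD of duplicates.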
As a reminder, the cell viability is a read-out of living cells in per cent, often relative to untreated cells. For `C=C1c2cccc(O)c2C(O)=C2C(=O)[C@]3(O)C(O)=C(C(N)=O)C(=O)[C@@H](N(C)C)[C@@H]3[C@@H](O)[C@H]12` [Methacycline HCl], the cell viability was found to be 108.4 ± 0.2%.
To `CN(C)c1nc(N(C)C)nc(N(C)C)n1` [Altretamine] belongs 113 ± 7.4%.
To `COc1cc2c(cc1O)CC[C@@H]1[C@@H]2CC[C@]2(C)[C@@H](O)CC[C@@H]12` [2-Methoxyestradiol (2-MeOE2)] belongs 98 ± 4%.
The value for `Nc1ccn([C@@H]2O[C@H](CO)[C@@H](O)[C@@H]2O)c(=O)n1` [Cytosine β-D-arabinofuranoside hydrochloride] was 74.2 ± 10%; that for `COc1cccc2c1C(=O)c1c(O)c3c(c(O)c1C2=O)C[C@@](O)(C(=O)CO)C[C@@H]3O[C@H]1C[C@H](N)[C@@H](O)[C@H](C)O1` [Epirubicin HCl] was 3.6 ± 0.6%.
For the compound `CN1CCN(CCOc2cc(OC3CCOCC3)c3c(Nc4c(Cl)ccc5c4OCO5)ncnc3c2)CC1` [Saracatinib (AZD0530)], the cell viability is 49.7 ± 2%.
To `COc1nc(N)nc2c1ncn2[C@@H]1O[C@H](CO)[C@@H](O)[C@@H]1O` [Nelarabine] belongs 127 ± 21%; to `Nc1nc2[nH]cc(CCc3ccc(C(=O)N[C@@H](CCC(=O)O)C(=O)O)cc3)c2c(=O)[nH]1` [Pemetrexed Disodium Hydrate], 101 ± 18%.
Turning to `NC(=O)NO` [Hydroxyurea], the cell viability came to 136 ± 8.1%.
Regarding `CCN1CCN(Cc2ccc(Nc3ncc(F)c(-c4cc(F)c5nc(C)n(C(C)C)c5c4)n3)nc2)CC1` [Abemaciclib], the cell viability was determined as 65.2 ± 4.2%.
`O=c1c(-c2ccc(O)cc2)coc2cc(O)cc(O)c12` [Genistein]: the cell viability came out at 100 ± 2.1%.
To `CCN1CCN(Cc2ccc(Nc3ncc(F)c(-c4cc(F)c5nc(C)n(C(C)C)c5c4)n3)nc2)CC1` [Abemaciclib mesylate] belongs 77.7 ± 1.2%; to `CCN(CC)CCNC(=O)c1c(C)[nH]c(/C=C2\C(=O)Nc3ccc(F)cc32)c1C` [Sunitinib], 35.5 ± 3.6%.
Take `COc1ccc(C2=N[C@@H](c3ccc(Cl)cc3)[C@@H](c3ccc(Cl)cc3)N2C(=O)N2CCNC(=O)C2)c(OC(C)C)c1` [Nutlin-3]: the cell viability came to 74.1 ± 4.9%.
For the compound `O=c1[nH]cc(F)c(=O)[nH]1` [Fluorouracil (5-Fluoracil, 5-FU)], the cell viability is 86.7 ± 7.5%.
To `O=C(c1cc(Cc2n[nH]c(=O)c3ccccc23)ccc1F)N1CCN(C(=O)C2CC2)CC1` belongs 92.3 ± 8.4%.
Regarding `CCCS(=O)(=O)Nc1ccc(F)c(C(=O)c2c[nH]c3ncc(-c4ccc(Cl)cc4)cc23)c1F` [Vemurafenib (PLX4032, RG7204)], the cell viability was -12.5 ± 0.2%.
To `C=CC(=O)Nc1cccc(Nc2nc(Nc3ccc(N4CCN(C(C)=O)CC4)cc3OC)ncc2C(F)(F)F)c1` [Rociletinib (CO-1686, AVL-301)] belongs 57.8 ± 3.1%; to `CC(=O)Oc1ccccc1C(=O)O` [Aspirin], 110 ± 4.8%.
The value for `Nc1nc(CC(=O)Nc2ccc(CCNC[C@H](O)c3ccccc3)cc2)cs1` [Mirabegron] was 101 ± 5.9%; that for `COc1cccc2c1C(=O)c1c(O)c3c(c(O)c1C2=O)C[C@@](O)(C(=O)CO)C[C@@H]3O[C@H]1C[C@H](N)[C@H](O)[C@H](C)O1` [Doxorubicin (Adriamycin)] was 3.06 ± 0.067%; that for `COc1c2ccoc2cc2oc(=O)ccc12` [Bergapten] was 87.3 ± 5%.
The value for `Oc1ncnc2[nH]ncc12` [Allopurinol] was 123 ± 13%.
As for `Cc1ccc(-n2[nH]c(C)c(N=Nc3cccc(-c4cccc(C(=O)O)c4)c3O)c2=O)cc1C` [Eltrombopag Olamine], the cell viability was 113 ± 3.3%.
Regarding `COc1cc(Nc2c(C#N)cnc3cc(OCCCN4CCN(C)CC4)c(OC)cc23)c(Cl)cc1Cl` [Bosutinib (SKI-606)], the cell viability is 52.4 ± 0.73%.
Take `COc1cc2ncnc(Nc3ccc(F)c(Cl)c3)c2cc1NC(=O)/C=C/CN1CCCCC1`: the cell viability was determined as 68.1 ± 1.6%.
To `O=C(c1ccc(OCCN2CCCCC2)cc1)c1c(-c2ccc(O)cc2)sc2cc(O)ccc12` [Raloxifene HCl] belongs 92.9 ± 5.5%; to `COc1cc2nccc(Oc3ccc(NC(=O)Nc4cc(C)on4)c(Cl)c3)c2cc1OC` [Tivozanib (AV-951)], 60.7 ± 11%; to `CS(=O)(=O)c1ccc(C(=O)Nc2ccc(Cl)c(-c3ccccn3)c2)c(Cl)c1` [Vismodegib (GDC-0449)], 90.5 ± 3.3%.
In the case of `CC(=O)O[C@]1(C(C)=O)CC[C@H]2[C@@H]3C=C(C)C4=CC(=O)CC[C@]4(C)[C@H]3CC[C@@]21C` [Megestrol Acetate], the cell viability was determined as 91.4 ± 16%.
The value for `Nc1nc2n[nH]nc2c(=O)[nH]1` [Azaguanine-8] was 55.8 ± 6.5%; that for `COC(=O)N[C@H](C(=O)N[C@@H](Cc1ccccc1)[C@@H](O)CN(Cc1ccc(-c2ccccn2)cc1)NC(=O)[C@@H](NC(=O)OC)C(C)(C)C)C(C)(C)C` [Atazanavir Sulfate] was 109 ± 1.1%; that for `CC(=O)[C@]1(O)Cc2c(O)c3c(c(O)c2[C@@H](O[C@H]2C[C@H](N)[C@H](O)[C@H](C)O2)C1)C(=O)c1ccccc1C3=O` [Idarubicin HCl] was 4.26 ± 0.73%.
To `Cc1ccc(NC(=O)c2ccc(CN3CC[C@H](N(C)C)C3)c(C(F)(F)F)c2)cc1Nc1nccc(-c2cncnc2)n1` [Bafetinib (INNO-406)] belongs 72.1 ± 3.7%; to `O=C(O)C1(C(=O)O)CCC1.[NH2-].[NH2-].[Pt+2]` [Carboplatin], 61.9 ± 9.4%.
The value for `C#Cc1cccc(Nc2ncnc3cc(OCCOC)c(OCCOC)cc23)c1` [Erlotinib HCl (OSI-744)] was 74.6 ± 2.7%; that for `CN(C)C/C=C/C(=O)Nc1cc2c(Nc3ccc(F)c(Cl)c3)ncnc2cc1O[C@H]1CCOC1` [Afatinib (BIBW2992)] was 12.4 ± 2.3%; that for `O=C1c2c(O)ccc(O)c2C(=O)c2c(NCCNCCO)ccc(NCCNCCO)c21` [Mitoxantrone 2HCl] was 2.67 ± 1.1%.
Regarding `CCC(C)n1ncn(-c2ccc(N3CCN(c4ccc(OCC5COC(Cn6cncn6)(c6ccc(Cl)cc6Cl)O5)cc4)CC3)cc2)c1=O` (stereo not given) [Itraconazole], the cell viability amounted to 81.9 ± 2.1%.
The value for `CCCCNC(=O)NS(=O)(=O)c1ccc(C)cc1` [Tolbutamide] was 96.4 ± 6.1%.
